Binding signal data for 25 sequences are collected here from paper PMC11006913.

What all share (test): PBM; 200 nM protein, PBS
Conditions in all cases: dsDNA, one strand shown

Test [1] addresses MSX2 (Homo sapiens, UniProt P35548 130-214, R199I).
Test [2] concerns the target MSX2 (Homo sapiens, UniProt P35548 130-214).
For test [3], the target named is MSX2 (Homo sapiens, UniProt P35548 130-214, F161Y).
The target of test [4] is ALX1 (Homo sapiens, UniProt Q15699 118-204, L144V).
Test [5] deals with ALX3 (Homo sapiens, UniProt O95076 139-225, N203Q).
The target in test [6] is ALX1 (Homo sapiens, UniProt Q15699 118-204, L144R).
Test [7] has as its target ALX1 (Homo sapiens, UniProt Q15699 118-204).
Test [8] concerns the target NKX3-2 (Homo sapiens, UniProt P78367 192-278, P234S).
In test [9] the target is NKX3-2 (Homo sapiens, UniProt P78367 192-278).
Test [10] concerns the target PITX2 (Homo sapiens, UniProt Q99697 72-157).
In test [11] the target is VAX1 (Homo sapiens, UniProt Q5SQQ9 86-172).
In test [12] the target is VAX1 (Homo sapiens, UniProt Q5SQQ9 86-172, T142I).
For test [13], the target named is HOXA4 (Homo sapiens, UniProt Q00056 201-287, W262F).
Test [14] has as its target VAX1 (Homo sapiens, UniProt Q5SQQ9 86-172, K157R).
Test [15] has as its target ALX3 (Homo sapiens, UniProt O95076 139-225).
The target in test [16] is ALX3 (Homo sapiens, UniProt O95076 139-225, L168Q).
For test [17], the target named is ALX3 (Homo sapiens, UniProt O95076 139-225, L168V).
Test [18] has as its target ALX3 (Homo sapiens, UniProt O95076 139-225, N203S).

Chain of MSX2 (Homo sapiens, UniProt P35548 130-214, R199I) (P35548 130-214 R199I): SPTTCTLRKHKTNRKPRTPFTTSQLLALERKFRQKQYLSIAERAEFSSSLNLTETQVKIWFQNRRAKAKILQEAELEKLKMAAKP
Chain of ALX1 (Homo sapiens, UniProt Q15699 118-204, L144V) (Q15699 118-204 L144V): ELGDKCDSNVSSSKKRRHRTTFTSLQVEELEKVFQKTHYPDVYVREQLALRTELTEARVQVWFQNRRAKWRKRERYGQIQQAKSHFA
Chain of ALX1 (Homo sapiens, UniProt Q15699 118-204) (Q15699 118-204): as the sequence (Q15699 118-204 L144V) above, with V27L counted along it
Chain of MSX2 (Homo sapiens, UniProt P35548 130-214) (P35548 130-214): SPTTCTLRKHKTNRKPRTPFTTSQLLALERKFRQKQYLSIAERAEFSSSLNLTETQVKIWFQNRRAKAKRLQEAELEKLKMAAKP
Chain of ALX3 (Homo sapiens, UniProt O95076 139-225, N203Q) (O95076 139-225 N203Q): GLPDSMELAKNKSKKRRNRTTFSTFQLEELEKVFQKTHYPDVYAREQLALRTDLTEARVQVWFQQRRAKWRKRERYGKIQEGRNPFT
Chain of ALX1 (Homo sapiens, UniProt Q15699 118-204, L144R) (Q15699 118-204 L144R): as the sequence (Q15699 118-204 L144V) above, with V27R counted along it
Chain of MSX2 (Homo sapiens, UniProt P35548 130-214, F161Y) (P35548 130-214 F161Y): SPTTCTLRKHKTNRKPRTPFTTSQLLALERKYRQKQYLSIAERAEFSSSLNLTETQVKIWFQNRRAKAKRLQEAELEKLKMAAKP
Chain of NKX3-2 (Homo sapiens, UniProt P78367 192-278, P234S) (P78367 192-278 P234S): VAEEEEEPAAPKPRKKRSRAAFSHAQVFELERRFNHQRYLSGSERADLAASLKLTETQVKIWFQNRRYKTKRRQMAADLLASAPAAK
Chain of ALX3 (Homo sapiens, UniProt O95076 139-225, L168V) (O95076 139-225 L168V): as the sequence (O95076 139-225 N203Q) above, with L30V, Q65N counted along it
Chain of ALX3 (Homo sapiens, UniProt O95076 139-225) (O95076 139-225): as the sequence (O95076 139-225 N203Q) above, with Q65N counted along it
Chain of ALX3 (Homo sapiens, UniProt O95076 139-225, L168Q) (O95076 139-225 L168Q): as the sequence (O95076 139-225 N203Q) above, with L30Q, Q65N counted along it
Chain of ALX3 (Homo sapiens, UniProt O95076 139-225, N203S) (O95076 139-225 N203S): as the sequence (O95076 139-225 N203Q) above, with Q65S counted along it
Chain of NKX3-2 (Homo sapiens, UniProt P78367 192-278) (P78367 192-278): as the sequence (P78367 192-278 P234S) above, with S43P counted along it
Chain of VAX1 (Homo sapiens, UniProt Q5SQQ9 86-172, T142I) (Q5SQQ9 86-172 T142I): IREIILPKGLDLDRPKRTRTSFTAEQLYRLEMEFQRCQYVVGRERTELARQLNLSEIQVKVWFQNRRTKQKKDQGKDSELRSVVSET
Chain of HOXA4 (Q00056 201-287 W262F): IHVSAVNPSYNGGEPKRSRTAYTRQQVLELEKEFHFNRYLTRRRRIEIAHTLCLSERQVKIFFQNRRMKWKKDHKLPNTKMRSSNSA
Chain of VAX1 (Homo sapiens, UniProt Q5SQQ9 86-172, K157R) (Q5SQQ9 86-172 K157R): as the sequence (Q5SQQ9 86-172 T142I) above, with I57T, K72R counted along it
Chain of VAX1 (Homo sapiens, UniProt Q5SQQ9 86-172) (Q5SQQ9 86-172): as the sequence (Q5SQQ9 86-172 T142I) above, with I57T counted along it

As to GAACACCC, the binding signal is 9.57 upbm affinity estimate (log intensity, higher = more binding, comparable within an allelic series) in test [1]; 9.63 upbm affinity estimate (log intensity, higher = more binding, comparable within an allelic series) in test [2]; 9.59 upbm affinity estimate (log intensity, higher = more binding, comparable within an allelic series) in test [3].

Take ATTATAAC: the binding signal in test [4] was 10.3 upbm affinity estimate (log intensity, higher = more binding, comparable within an allelic series); in test [5], 8.52 upbm affinity estimate (log intensity, higher = more binding, comparable within an allelic series); in test [6] it was 9.95 upbm affinity estimate (log intensity, higher = more binding, comparable within an allelic series); in test [7], 10.6 upbm affinity estimate (log intensity, higher = more binding, comparable within an allelic series).

In the case of CCCCTACG, the binding signal is 9.54 upbm affinity estimate (log intensity, higher = more binding, comparable within an allelic series) in test [1]; 9.48 upbm affinity estimate (log intensity, higher = more binding, comparable within an allelic series) in test [2]; 9.63 upbm affinity estimate (log intensity, higher = more binding, comparable within an allelic series) in test [3].

In the case of ATTAACAC, the binding signal in test [1] was 11.3 upbm affinity estimate (log intensity, higher = more binding, comparable within an allelic series); in [2] it was 12.1 upbm affinity estimate (log intensity, higher = more binding, comparable within an allelic series); in test [3], 11.8 upbm affinity estimate (log intensity, higher = more binding, comparable within an allelic series).

For the sequence CCTACGCC, the binding signal in [4] was 6.43 upbm affinity estimate (log intensity, higher = more binding, comparable within an allelic series); in [6], 6.36 upbm affinity estimate (log intensity, higher = more binding, comparable within an allelic series); in [7], 6.5 upbm affinity estimate (log intensity, higher = more binding, comparable within an allelic series).

As for AGCCTTCG, the binding signal in test [4] is 6.33 upbm affinity estimate (log intensity, higher = more binding, comparable within an allelic series); in [6] it was 6.46 upbm affinity estimate (log intensity, higher = more binding, comparable within an allelic series); in [7], 6.29 upbm affinity estimate (log intensity, higher = more binding, comparable within an allelic series).

Take CTCTTGGC: the binding signal in test [4] is 6.39 upbm affinity estimate (log intensity, higher = more binding, comparable within an allelic series); in [6] it was 6.52 upbm affinity estimate (log intensity, higher = more binding, comparable within an allelic series); in test [8] it was 11.6 upbm affinity estimate (log intensity, higher = more binding, comparable within an allelic series); in test [7], 6.47 upbm affinity estimate (log intensity, higher = more binding, comparable within an allelic series); in test [9], 11.7 upbm affinity estimate (log intensity, higher = more binding, comparable within an allelic series).

In the case of CACGCTCG, the binding signal is 6.33 upbm affinity estimate (log intensity, higher = more binding, comparable within an allelic series) in test [4]; 7.92 upbm affinity estimate (log intensity, higher = more binding, comparable within an allelic series) in test [10]; 6.26 upbm affinity estimate (log intensity, higher = more binding, comparable within an allelic series) in test [6]; 6.3 upbm affinity estimate (log intensity, higher = more binding, comparable within an allelic series) in test [7].

As for CACGGTCG, the binding signal in test [1] is 9.6 upbm affinity estimate (log intensity, higher = more binding, comparable within an allelic series); in test [2] it was 9.56 upbm affinity estimate (log intensity, higher = more binding, comparable within an allelic series); in [3], 9.58 upbm affinity estimate (log intensity, higher = more binding, comparable within an allelic series).

CCTTGGCG: the binding signal is 6.13 upbm affinity estimate (log intensity, higher = more binding, comparable within an allelic series) in test [4]; 6.15 upbm affinity estimate (log intensity, higher = more binding, comparable within an allelic series) in test [6]; 6.14 upbm affinity estimate (log intensity, higher = more binding, comparable within an allelic series) in test [7].

On to AATTTTTA, for which the binding signal was 11.1 upbm affinity estimate (log intensity, higher = more binding, comparable within an allelic series) in [1]; 11.9 upbm affinity estimate (log intensity, higher = more binding, comparable within an allelic series) in [2]; 11.6 upbm affinity estimate (log intensity, higher = more binding, comparable within an allelic series) in [3].

In the case of GCCAGGAC, the binding signal was 9.69 upbm affinity estimate (log intensity, higher = more binding, comparable within an allelic series) in test [1]; 9.71 upbm affinity estimate (log intensity, higher = more binding, comparable within an allelic series) in test [2]; 9.76 upbm affinity estimate (log intensity, higher = more binding, comparable within an allelic series) in test [3].

CAGCGAGA: the binding signal in test [4] is 6.61 upbm affinity estimate (log intensity, higher = more binding, comparable within an allelic series); in [6] it was 6.49 upbm affinity estimate (log intensity, higher = more binding, comparable within an allelic series); in test [7] it was 6.63 upbm affinity estimate (log intensity, higher = more binding, comparable within an allelic series).

Take ACTTTAAA: the binding signal in test [4] is 8.62 upbm affinity estimate (log intensity, higher = more binding, comparable within an allelic series); in test [6] it was 8.74 upbm affinity estimate (log intensity, higher = more binding, comparable within an allelic series); in [7], 8.8 upbm affinity estimate (log intensity, higher = more binding, comparable within an allelic series).

Take CTAATGAA: the binding signal in test [4] was 10.6 upbm affinity estimate (log intensity, higher = more binding, comparable within an allelic series); in [6] it was 10.2 upbm affinity estimate (log intensity, higher = more binding, comparable within an allelic series); in [11], 12.7 upbm affinity estimate (log intensity, higher = more binding, comparable within an allelic series); in test [12] it was 12.4 upbm affinity estimate (log intensity, higher = more binding, comparable within an allelic series); in test [7] it was 11.1 upbm affinity estimate (log intensity, higher = more binding, comparable within an allelic series); in test [13] it was 11.5 upbm affinity estimate (log intensity, higher = more binding, comparable within an allelic series). For the same sequence, in [14], the binding signal was 12.4 upbm affinity estimate (log intensity, higher = more binding, comparable within an allelic series).

Consider CCGGGCCG, for which the binding signal is 6.6 upbm affinity estimate (log intensity, higher = more binding, comparable within an allelic series) in test [4]; 7.72 upbm affinity estimate (log intensity, higher = more binding, comparable within an allelic series) in [5]; 6.56 upbm affinity estimate (log intensity, higher = more binding, comparable within an allelic series) in [6]; 7.76 upbm affinity estimate (log intensity, higher = more binding, comparable within an allelic series) in test [15]; 7.74 upbm affinity estimate (log intensity, higher = more binding, comparable within an allelic series) in [16]; 7.65 upbm affinity estimate (log intensity, higher = more binding, comparable within an allelic series) in test [17]. The binding signal in [7] was 6.37 upbm affinity estimate (log intensity, higher = more binding, comparable within an allelic series); in test [18], 7.67 upbm affinity estimate (log intensity, higher = more binding, comparable within an allelic series).

For AGAGCGCC, the binding signal in test [4] is 6.46 upbm affinity estimate (log intensity, higher = more binding, comparable within an allelic series); in [5], 7.79 upbm affinity estimate (log intensity, higher = more binding, comparable within an allelic series); in [6], 6.49 upbm affinity estimate (log intensity, higher = more binding, comparable within an allelic series); in test [15], 7.87 upbm affinity estimate (log intensity, higher = more binding, comparable within an allelic series); in test [16], 7.76 upbm affinity estimate (log intensity, higher = more binding, comparable within an allelic series); in test [17], 7.79 upbm affinity estimate (log intensity, higher = more binding, comparable within an allelic series). In addition, the binding signal in test [7] is 6.45 upbm affinity estimate (log intensity, higher = more binding, comparable within an allelic series); in test [18], 7.78 upbm affinity estimate (log intensity, higher = more binding, comparable within an allelic series).

In the case of CCGGGGAG, the binding signal is 6.03 upbm affinity estimate (log intensity, higher = more binding, comparable within an allelic series) in [4]; 6.12 upbm affinity estimate (log intensity, higher = more binding, comparable within an allelic series) in test [6]; 10.5 upbm affinity estimate (log intensity, higher = more binding, comparable within an allelic series) in test [8]; 5.94 upbm affinity estimate (log intensity, higher = more binding, comparable within an allelic series) in [7]; 10.5 upbm affinity estimate (log intensity, higher = more binding, comparable within an allelic series) in [9].

Regarding CGGCCGAG, the binding signal in [4] is 6.33 upbm affinity estimate (log intensity, higher = more binding, comparable within an allelic series); in test [6], 6.51 upbm affinity estimate (log intensity, higher = more binding, comparable within an allelic series); in [7], 6.15 upbm affinity estimate (log intensity, higher = more binding, comparable within an allelic series).

Turning to AGCTACGA, the binding signal is 6.35 upbm affinity estimate (log intensity, higher = more binding, comparable within an allelic series) in [4]; 6.56 upbm affinity estimate (log intensity, higher = more binding, comparable within an allelic series) in [6]; 6.35 upbm affinity estimate (log intensity, higher = more binding, comparable within an allelic series) in [7].

On to CGCCCACG, for which the binding signal was 9.47 upbm affinity estimate (log intensity, higher = more binding, comparable within an allelic series) in test [1]; 9.54 upbm affinity estimate (log intensity, higher = more binding, comparable within an allelic series) in [2]; 9.52 upbm affinity estimate (log intensity, higher = more binding, comparable within an allelic series) in [3].

Turning to CGCCGAGA, the binding signal in [4] was 6.15 upbm affinity estimate (log intensity, higher = more binding, comparable within an allelic series); in test [6], 6.32 upbm affinity estimate (log intensity, higher = more binding, comparable within an allelic series); in test [7] it was 6.31 upbm affinity estimate (log intensity, higher = more binding, comparable within an allelic series).

Consider AGAAGGGC, for which the binding signal in test [4] was 6.58 upbm affinity estimate (log intensity, higher = more binding, comparable within an allelic series); in [6] it was 6.68 upbm affinity estimate (log intensity, higher = more binding, comparable within an allelic series); in test [7] it was 6.45 upbm affinity estimate (log intensity, higher = more binding, comparable within an allelic series).

On to GTCCAGAC, for which the binding signal is 6.53 upbm affinity estimate (log intensity, higher = more binding, comparable within an allelic series) in test [4]; 6.49 upbm affinity estimate (log intensity, higher = more binding, comparable within an allelic series) in test [6]; 6.42 upbm affinity estimate (log intensity, higher = more binding, comparable within an allelic series) in test [7].

Turning to ATAACTCC, the binding signal in test [4] was 8.41 upbm affinity estimate (log intensity, higher = more binding, comparable within an allelic series); in test [6], 8.38 upbm affinity estimate (log intensity, higher = more binding, comparable within an allelic series); in test [7], 8.38 upbm affinity estimate (log intensity, higher = more binding, comparable within an allelic series).
